From the supplement of paper PMC10849652
Targets with a hit are over-represented here; the source holds about 7,900 in all. About 0.6% of all pairs of compound and target were hits.

What was measured:
Experiment in all cases: log2 fold change, soluble protein after heating vs DMSO (PISA); higher = thermal stabilisation; K562 cells, 10 uM, 30 min; active = over 0.2 and 3.5 SD of the protein, either way, in both replicates (recomputed)
[1] = compound: CC1=C(C=C(C=C1)NC(=O)C2=CC(=CC=C2)C(C)(C)C#N)NC3=CC4=C(C=C3)N=CN(C4=O)C
How it was run: (§1)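 Quantification of soluble protein used TMTpro 16plex LC-MS/MS, with channel sums equalised. Samples were the supernatant after 21,000xg for 90 min of pooled aliquots from K562 cells (2×10^6 cells/mL) treated with 10 μM compound for 30 min, heated for 3 min over 48°C-58°C, and extracted in PBS with 0.5% NP-40 at 4°C. Values, from duplicates, describe thermal stability against control samples on a log2 fold-change scale.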

[2] = compound: CC1=C(C=C(C=C1)NC(=O)C2=CC(=CC=C2)N(C)C)NC(=O)C3=CC=C(C=C3)O
How it was run: as §1

[3] = compound: CC1=CC=C(C=C1)SC2=C3C=C(SC3=CN=C2)C(=O)N
How it was run: as §1

[4] = compound: CC1=NC(=CC=C1)C2=C(N=C(N2)C(C)(C)C)C3=CC4=NC=CN=C4C=C3
How it was run: as §1

Nexturastat A = compound: CCCCN(Cc1ccc(C(=O)NO)cc1)C(=O)Nc1ccccc1 [Nexturastat A]
How it was run: as §1

vemurafenib = compound: CCCS(=O)(=O)Nc1ccc(F)c(C(=O)c2c[nH]c3ncc(-c4ccc(Cl)cc4)cc23)c1F [vemurafenib]
How it was run: as §1

[5] = compound: CCCS(=O)(=O)Nc1ccc(F)c(C(=O)c2c[nH]c3ncc(Cl)cc23)c1F
How it was run: as §1

[6] = compound: CCCc1cc(C)[nH]c(=O)c1CNC(=O)c1cc(-c2ccnc(N3CCN(C)CC3)c2)cc2c1cnn2C(C)C
How it was run: as §1

givinostat = compound: CCN(CC)Cc1ccc2cc(COC(=O)Nc3ccc(C(=O)NO)cc3)ccc2c1 [givinostat]
How it was run: as §1

barasertib = compound: CCN(CCCOc1ccc2c(Nc3cc(CC(=O)Nc4cccc(F)c4)[nH]n3)ncnc2c1)CCOP(=O)(O)O [barasertib]
How it was run: as §1

Measured: log2 fold change

INTS7 (UniProt Q9NVH2)
inactive: [1] 0.134 | [2] -0.007 | [3] 0.088 | [4] 0.091 | Nexturastat A -0.001 | vemurafenib 0.039 | [5] 0.018 | [6] 0.027 | givinostat 0.242 | barasertib 0.022

MDN1 (UniProt Q9NU22)
inactive: [1] -0.023 | [2] -0.021 | [3] 0.034 | [4] 0.061 | Nexturastat A -0.009 | vemurafenib 0.02 | [5] 0.074 | [6] 0.027 | givinostat 0.083 | barasertib 0.047

IRF3 (UniProt Q14653)
inactive: [1] 0.18 | [2] -0.081 | [3] 0.011 | [4] 0.077 | Nexturastat A -0.046 | vemurafenib 0.074 | [5] 0.098 | [6] 0.011 | givinostat 0.031 | barasertib -0.015

MAP1LC3B2 (UniProt A6NCE7)
inactive: [1] 0.021 | [2] -0.034 | [3] -0.029 | [4] 0.04 | Nexturastat A -0.028 | vemurafenib 0.088 | [5] 0.01 | [6] 0.041 | givinostat 0.038 | barasertib 0

LIMA1 isoform 4 (UniProt Q9UHB6)
inactive: [1] -0.082 | [2] 0.133 | [3] -0.014 | [4] 0.033 | Nexturastat A 0.004 | vemurafenib 0.061 | [5] 0.011 | [6] -0.033 | givinostat 0.032 | barasertib -0.025

MIEF1 (UniProt L0R8F8)
inactive: [1] -0.007 | [2] 0.003 | [3] 0.019 | [4] -0.026 | Nexturastat A 0.092 | vemurafenib 0.079 | [5] 0.102 | [6] -0.001 | givinostat 0.006 | barasertib 0.003

MFN2 (UniProt O95140)
Sequence of UniProt O95140 (O95140 whole entry, looked up): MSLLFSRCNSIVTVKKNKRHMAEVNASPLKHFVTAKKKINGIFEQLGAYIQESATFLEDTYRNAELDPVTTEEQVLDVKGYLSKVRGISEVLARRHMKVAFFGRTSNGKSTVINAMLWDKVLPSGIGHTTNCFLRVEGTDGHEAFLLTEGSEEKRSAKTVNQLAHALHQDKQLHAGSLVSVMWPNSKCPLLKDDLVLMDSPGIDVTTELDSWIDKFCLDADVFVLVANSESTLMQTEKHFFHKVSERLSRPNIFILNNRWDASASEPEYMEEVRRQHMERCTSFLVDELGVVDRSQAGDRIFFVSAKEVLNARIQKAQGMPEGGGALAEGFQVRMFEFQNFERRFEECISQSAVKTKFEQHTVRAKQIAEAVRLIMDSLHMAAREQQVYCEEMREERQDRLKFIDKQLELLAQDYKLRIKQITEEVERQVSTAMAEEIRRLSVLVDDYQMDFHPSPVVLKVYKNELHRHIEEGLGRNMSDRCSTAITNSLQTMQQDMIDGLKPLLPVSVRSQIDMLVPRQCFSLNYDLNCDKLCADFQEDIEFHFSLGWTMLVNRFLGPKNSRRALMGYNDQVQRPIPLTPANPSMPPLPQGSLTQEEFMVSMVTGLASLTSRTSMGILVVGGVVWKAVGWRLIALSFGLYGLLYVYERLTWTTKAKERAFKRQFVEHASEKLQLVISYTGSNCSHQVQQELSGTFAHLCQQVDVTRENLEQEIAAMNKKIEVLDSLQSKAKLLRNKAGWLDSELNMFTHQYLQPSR
inactive: [1] -0.021 | [2] -0.029 | [3] 0.018 | [4] 0.009 | Nexturastat A -0.022 | vemurafenib 0.019 | [5] 0.064 | [6] -0.004 | givinostat 0.01 | barasertib 0.025

LMF2 (UniProt Q9BU23)
inactive: [1] 0.009 | [2] -0.07 | [3] 0.025 | [4] -0.078 | Nexturastat A -0.022 | vemurafenib 0.067 | [5] -0.022 | [6] 0.016 | givinostat 0.033 | barasertib -0.002

MCL1 (UniProt Q07820)
inactive: [1] -0.022 | [2] -0.047 | [3] 0.048 | [4] 0.048 | Nexturastat A 0.08 | vemurafenib -0.057 | [5] -0.164 | [6] 0.084 | givinostat 0.075 | barasertib -0.027

IPO11 isoform 2 (UniProt Q9UI26)
inactive: [1] 0.028 | [2] 0.004 | [3] 0.024 | [4] 0.047 | Nexturastat A -0.002 | vemurafenib 0.052 | [5] 0.082 | [6] -0.031 | givinostat -0.031 | barasertib 0.014

LDAH isoform 2 (UniProt Q9H6V9)
Sequence of UniProt Q9H6V9 (Q9H6V9 whole entry, looked up): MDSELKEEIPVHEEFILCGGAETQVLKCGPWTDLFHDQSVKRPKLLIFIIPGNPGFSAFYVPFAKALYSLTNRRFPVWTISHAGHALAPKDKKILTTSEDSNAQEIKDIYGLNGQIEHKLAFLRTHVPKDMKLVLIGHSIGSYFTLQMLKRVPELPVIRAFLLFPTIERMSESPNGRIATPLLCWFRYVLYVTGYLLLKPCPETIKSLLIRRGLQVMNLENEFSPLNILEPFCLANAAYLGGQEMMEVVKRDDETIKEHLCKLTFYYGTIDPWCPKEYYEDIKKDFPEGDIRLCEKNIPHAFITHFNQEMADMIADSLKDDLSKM
inactive: [1] -0.026 | [2] -0.008 | [3] 0 | [4] -0.024 | Nexturastat A 0.032 | vemurafenib 0.044 | [5] 0.024 | [6] -0.04 | givinostat 0.059 | barasertib 0.031

LEMD2 (UniProt Q8NC56)
inactive: [1] -0.068 | [2] -0.02 | [3] 0.038 | [4] 0.051 | Nexturastat A -0.002 | vemurafenib -0.001 | [5] 0.045 | [6] 0.002 | givinostat -0.022 | barasertib 0.017

INPP5B (UniProt P32019)
Sequence of UniProt P32019 (P32019 whole entry, looked up): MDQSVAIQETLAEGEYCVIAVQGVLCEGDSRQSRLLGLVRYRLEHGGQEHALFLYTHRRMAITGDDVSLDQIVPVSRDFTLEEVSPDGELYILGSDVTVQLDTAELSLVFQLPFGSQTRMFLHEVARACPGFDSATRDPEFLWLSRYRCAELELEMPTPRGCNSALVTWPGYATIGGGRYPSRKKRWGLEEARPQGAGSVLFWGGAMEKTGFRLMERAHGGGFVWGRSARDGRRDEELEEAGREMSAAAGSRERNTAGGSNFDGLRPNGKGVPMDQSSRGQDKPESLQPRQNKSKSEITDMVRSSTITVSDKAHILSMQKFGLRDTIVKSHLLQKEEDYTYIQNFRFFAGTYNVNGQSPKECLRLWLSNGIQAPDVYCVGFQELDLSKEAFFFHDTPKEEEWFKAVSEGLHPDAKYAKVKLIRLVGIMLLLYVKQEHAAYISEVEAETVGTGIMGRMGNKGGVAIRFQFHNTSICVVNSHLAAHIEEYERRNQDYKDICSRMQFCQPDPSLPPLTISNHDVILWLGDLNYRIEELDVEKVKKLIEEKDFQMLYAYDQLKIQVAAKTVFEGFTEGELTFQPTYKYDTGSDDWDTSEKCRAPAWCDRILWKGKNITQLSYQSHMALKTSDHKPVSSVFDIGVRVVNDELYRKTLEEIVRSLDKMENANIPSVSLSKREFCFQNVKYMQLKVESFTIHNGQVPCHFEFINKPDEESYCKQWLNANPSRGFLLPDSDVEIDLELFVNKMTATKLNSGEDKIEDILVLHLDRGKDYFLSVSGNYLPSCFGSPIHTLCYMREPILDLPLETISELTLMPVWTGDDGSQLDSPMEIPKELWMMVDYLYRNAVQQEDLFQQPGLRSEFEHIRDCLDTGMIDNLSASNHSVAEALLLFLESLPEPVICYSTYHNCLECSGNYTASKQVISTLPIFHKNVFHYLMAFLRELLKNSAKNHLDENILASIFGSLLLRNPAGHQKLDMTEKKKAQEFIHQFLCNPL
inactive: [1] 0.02 | [2] -0.06 | [3] -0.071 | [4] 0.007 | Nexturastat A 0.096 | vemurafenib -0.006 | [5] -0.004 | [6] 0.062 | givinostat 0.105 | barasertib 0.069

MCUR1 (UniProt Q96AQ8)
Sequence of UniProt Q96AQ8 (Q96AQ8 whole entry, looked up): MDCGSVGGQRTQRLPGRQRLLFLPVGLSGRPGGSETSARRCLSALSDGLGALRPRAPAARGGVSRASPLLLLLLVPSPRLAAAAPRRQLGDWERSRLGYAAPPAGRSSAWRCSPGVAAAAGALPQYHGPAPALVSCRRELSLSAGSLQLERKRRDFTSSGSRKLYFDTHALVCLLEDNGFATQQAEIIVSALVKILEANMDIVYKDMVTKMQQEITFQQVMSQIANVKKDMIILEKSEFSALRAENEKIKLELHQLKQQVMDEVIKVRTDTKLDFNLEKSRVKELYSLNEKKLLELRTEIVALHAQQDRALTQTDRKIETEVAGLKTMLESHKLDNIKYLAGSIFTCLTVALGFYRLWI
inactive: [1] 0 | [2] -0.067 | [3] -0.01 | [4] 0.012 | Nexturastat A -0.06 | vemurafenib 0.018 | [5] -0.041 | [6] -0.079 | givinostat -0.033 | barasertib -0.008

ILF2 (UniProt Q12905)
Sequence of UniProt Q12905 (Q12905 whole entry, looked up): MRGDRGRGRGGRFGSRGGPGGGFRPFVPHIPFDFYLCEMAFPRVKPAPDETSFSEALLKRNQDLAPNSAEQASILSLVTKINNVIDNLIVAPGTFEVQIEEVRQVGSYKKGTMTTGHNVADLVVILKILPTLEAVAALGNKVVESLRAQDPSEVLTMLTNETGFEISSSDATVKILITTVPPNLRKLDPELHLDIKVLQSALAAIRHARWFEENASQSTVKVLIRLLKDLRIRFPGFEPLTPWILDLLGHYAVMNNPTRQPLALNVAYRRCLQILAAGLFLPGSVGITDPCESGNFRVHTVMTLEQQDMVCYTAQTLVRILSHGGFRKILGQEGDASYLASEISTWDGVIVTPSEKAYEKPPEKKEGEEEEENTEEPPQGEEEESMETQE
inactive: [1] 0.036 | [2] -0.032 | [3] -0.031 | [4] -0.041 | Nexturastat A 0.084 | vemurafenib 0.028 | [5] -0.042 | [6] 0.032 | givinostat -0.02 | barasertib -0.119

LUC7L3 (UniProt O95232)
inactive: [1] -0.046 | [2] 0.034 | [3] -0.036 | [4] 0.086 | Nexturastat A -0.008 | vemurafenib 0.024 | [5] 0.013 | [6] -0.009 | givinostat 0.003 | barasertib 0.022

IPO7 (UniProt O95373)
inactive: [1] 0.004 | [2] -0.007 | [3] 0.035 | [4] 0.035 | Nexturastat A 0.009 | vemurafenib 0.025 | [5] 0.081 | [6] -0.007 | givinostat 0.009 | barasertib 0.047

MARCKSL1 (UniProt P49006)
inactive: [1] 0.039 | [2] 0.011 | [3] -0.111 | [4] 0.032 | Nexturastat A -0.127 | vemurafenib 0.005 | [5] -0.125 | [6] 0.005 | givinostat 0.041 | barasertib 0.034

ILF3 isoform 7 (UniProt Q12906)
inactive: [1] 0.028 | [2] -0.068 | [3] -0.087 | [4] -0.036 | Nexturastat A 0.146 | vemurafenib -0.036 | [5] -0.1 | [6] 0.102 | givinostat -0.017 | barasertib -0.125

LTN1 isoform 3 (UniProt O94822)
inactive: [1] -0.013 | [2] -0.031 | [3] -0.008 | [4] -0.006 | Nexturastat A 0.104 | vemurafenib 0.039 | [5] 0.058 | [6] 0.017 | givinostat 0.065 | barasertib 0.042

KHDRBS1 (UniProt Q07666)
inactive: [1] 0.086 | [2] -0.006 | [3] -0.082 | [4] 0.111 | Nexturastat A 0.077 | vemurafenib 0.075 | [5] -0.068 | [6] 0.034 | givinostat 0.005 | barasertib -0.106

LTO1 (UniProt Q8WV07)
Sequence of UniProt Q8WV07 (Q8WV07 whole entry, looked up): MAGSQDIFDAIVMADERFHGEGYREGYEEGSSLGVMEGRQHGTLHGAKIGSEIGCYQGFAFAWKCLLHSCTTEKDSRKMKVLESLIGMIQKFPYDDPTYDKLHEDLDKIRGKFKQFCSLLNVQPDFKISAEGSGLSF
inactive: [1] 0.021 | [2] -0.042 | [3] -0.021 | [4] -0.009 | Nexturastat A 0.245 | vemurafenib 0.101 | [5] 0.027 | [6] 0 | givinostat -0.121 | barasertib -0.04

MDC1 (UniProt Q14676)
Sequence of UniProt Q14676 (Q14676 whole entry, looked up): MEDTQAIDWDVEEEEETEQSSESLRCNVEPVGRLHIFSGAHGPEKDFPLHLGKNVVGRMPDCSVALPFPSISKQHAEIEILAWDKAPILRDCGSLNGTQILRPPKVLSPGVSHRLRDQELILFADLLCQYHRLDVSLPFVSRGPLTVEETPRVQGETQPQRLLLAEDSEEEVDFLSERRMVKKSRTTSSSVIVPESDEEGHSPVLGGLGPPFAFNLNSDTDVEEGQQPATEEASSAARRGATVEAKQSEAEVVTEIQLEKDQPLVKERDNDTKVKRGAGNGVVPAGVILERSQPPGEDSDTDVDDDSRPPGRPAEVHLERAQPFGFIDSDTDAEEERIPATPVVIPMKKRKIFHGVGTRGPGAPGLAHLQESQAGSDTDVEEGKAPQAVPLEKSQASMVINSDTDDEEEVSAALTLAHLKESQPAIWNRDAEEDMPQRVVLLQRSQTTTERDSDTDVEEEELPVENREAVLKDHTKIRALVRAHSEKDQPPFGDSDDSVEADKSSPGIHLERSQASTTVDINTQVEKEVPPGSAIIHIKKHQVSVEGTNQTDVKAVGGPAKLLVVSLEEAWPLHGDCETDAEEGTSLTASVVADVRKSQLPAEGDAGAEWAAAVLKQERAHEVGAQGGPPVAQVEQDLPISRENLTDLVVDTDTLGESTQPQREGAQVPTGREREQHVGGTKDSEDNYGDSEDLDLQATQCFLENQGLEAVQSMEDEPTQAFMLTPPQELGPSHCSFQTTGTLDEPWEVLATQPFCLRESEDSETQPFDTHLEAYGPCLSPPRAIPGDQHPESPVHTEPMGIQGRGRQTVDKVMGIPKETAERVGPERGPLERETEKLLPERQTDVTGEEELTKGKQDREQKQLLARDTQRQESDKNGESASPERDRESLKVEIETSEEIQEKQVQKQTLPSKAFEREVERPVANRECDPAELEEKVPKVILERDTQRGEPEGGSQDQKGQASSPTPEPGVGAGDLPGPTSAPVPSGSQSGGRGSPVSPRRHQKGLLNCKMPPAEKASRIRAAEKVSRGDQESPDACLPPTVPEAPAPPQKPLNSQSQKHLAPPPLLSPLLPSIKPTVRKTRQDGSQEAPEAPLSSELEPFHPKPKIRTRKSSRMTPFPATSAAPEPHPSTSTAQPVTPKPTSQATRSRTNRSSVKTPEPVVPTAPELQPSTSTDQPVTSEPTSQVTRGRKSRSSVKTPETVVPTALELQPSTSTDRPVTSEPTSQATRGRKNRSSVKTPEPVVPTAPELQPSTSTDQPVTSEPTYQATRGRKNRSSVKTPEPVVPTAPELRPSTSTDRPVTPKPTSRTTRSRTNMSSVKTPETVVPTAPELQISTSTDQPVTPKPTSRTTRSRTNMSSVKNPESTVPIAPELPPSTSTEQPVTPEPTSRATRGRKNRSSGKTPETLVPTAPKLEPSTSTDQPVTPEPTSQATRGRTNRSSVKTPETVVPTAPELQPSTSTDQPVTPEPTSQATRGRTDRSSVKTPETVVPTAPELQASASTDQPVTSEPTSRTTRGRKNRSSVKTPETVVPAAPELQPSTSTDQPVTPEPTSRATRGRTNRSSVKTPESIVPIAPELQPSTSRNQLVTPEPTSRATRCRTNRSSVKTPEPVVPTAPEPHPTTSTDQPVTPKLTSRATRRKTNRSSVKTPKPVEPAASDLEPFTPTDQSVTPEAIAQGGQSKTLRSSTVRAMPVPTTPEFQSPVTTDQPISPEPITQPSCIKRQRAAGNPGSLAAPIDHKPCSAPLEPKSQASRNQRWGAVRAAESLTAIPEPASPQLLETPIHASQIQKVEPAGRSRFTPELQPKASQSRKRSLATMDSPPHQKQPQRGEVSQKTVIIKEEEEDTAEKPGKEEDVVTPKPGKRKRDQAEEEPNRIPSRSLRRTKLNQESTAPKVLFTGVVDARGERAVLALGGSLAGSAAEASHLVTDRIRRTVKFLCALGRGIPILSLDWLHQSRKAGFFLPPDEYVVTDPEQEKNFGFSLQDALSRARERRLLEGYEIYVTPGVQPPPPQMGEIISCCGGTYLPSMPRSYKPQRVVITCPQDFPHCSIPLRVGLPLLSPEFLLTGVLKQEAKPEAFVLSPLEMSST
inactive: [1] -0.019 | [2] -0.037 | [3] -0.013 | [4] -0.076 | Nexturastat A 0.048 | vemurafenib -0.037 | [5] -0.008 | [6] 0.074 | givinostat 0.055 | barasertib -0.074

KEAP1 (UniProt Q14145)
inactive: [1] -0.024 | [2] 0.032 | [3] 0.005 | [4] -0.009 | Nexturastat A 0.038 | vemurafenib 0.054 | [5] 0.101 | [6] 0.004 | givinostat 0.034 | barasertib 0.082

KIFBP (UniProt Q96EK5)
inactive: [1] 0.019 | [2] 0.034 | [3] 0.052 | [4] 0.027 | Nexturastat A -0.107 | vemurafenib 0.067 | [5] 0.093 | [6] -0.013 | givinostat -0.004 | barasertib 0.022

METTL18 (UniProt O95568)
inactive: [1] -0.026 | [2] 0.018 | [3] -0.032 | [4] 0.028 | Nexturastat A -0.164 | vemurafenib 0.014 | [5] 0.05 | [6] -0.042 | givinostat -0.245 | barasertib 0.012

IMMP1L (UniProt Q96LU5)
inactive: [1] 0.003 | [2] 0.067 | [3] 0.008 | [4] -0.029 | Nexturastat A -0.085 | vemurafenib -0.055 | [5] -0.031 | [6] 0.273 | givinostat -0.048 | barasertib -0.024

MARCKS (UniProt P29966)
inactive: [1] -0.001 | [2] -0.066 | [3] 0.01 | [4] 0.072 | Nexturastat A -0.104 | vemurafenib 0.047 | [5] -0.004 | [6] 0.252 | givinostat -0.096 | barasertib 0.005

LDLR (UniProt P01130)
inactive: [1] -0.063 | [2] 0.006 | [3] 0.006 | [4] 0.01 | Nexturastat A 0 | vemurafenib -0.022 | [5] -0.073 | [6] -0.018 | givinostat -0.03 | barasertib 0.019

MAIP1 (UniProt Q8WWC4)
inactive: [1] -0.022 | [2] -0.005 | [3] 0.083 | [4] 0.088 | Nexturastat A -0.033 | vemurafenib 0.034 | [5] 0.057 | [6] -0.034 | givinostat 0.001 | barasertib -0.002

KIF13A (UniProt Q9H1H9)
inactive: [1] -0.005 | [2] 0.021 | [3] -0.005 | [4] -0.004 | Nexturastat A 0.018 | vemurafenib -0.045 | [5] 0.04 | [6] -0.005 | givinostat -0.021 | barasertib -0.009

LARP4 isoform 4 (UniProt Q71RC2)
inactive: [1] 0.066 | [2] 0.005 | [3] -0.041 | [4] -0.002 | Nexturastat A 0.251 | vemurafenib -0.017 | [5] 0.018 | [6] 0.054 | givinostat 0.04 | barasertib -0.053
